From PubChem BioAssay (NCATS)
Results filed as inconclusive are left out. A number with no mark means an inactive call. The source made the active and inactive calls. Calls come from the whole dose curve; as a rule, active = well fitted curve in the direction sought with a large enough effect; inconclusive = small, poorly fitted or top-dose-only effect, or another doubt; inactive = no such curve, though single readings can be large; an effect the other way counts as inactive or inconclusive.

biological target: phosphoglycerate mutase (Leishmania major) (UniProt Q4Q090); test: qHTS Validation Assay to Find Inhibitors of Phosphoglycerate Mutase (AID 504548); conditions: biochemical enzyme activity; series mostly up to 57.5 µM; activity change, negative = inhibition: at the top concentration;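 note: end-point luminescence from Kinase-GloPlus after the PGAM reaction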
How it was run: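 L. major PGAM (1.25nM final) was added to substrate buffer and pinned compound, incubated 45 minutes at room temperature, then Kinase-GloPlus added; luminescence read after 10 minutes. Buffer: 100 mM TEA pH 7.6, 5 mM MgCl2, 0.01% Tween-20.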
% is set by controls: 0 for no effect and ±100 for the full control effect.

Chain of phosphoglycerate mutase (Leishmania major) (Q4Q090 1-553): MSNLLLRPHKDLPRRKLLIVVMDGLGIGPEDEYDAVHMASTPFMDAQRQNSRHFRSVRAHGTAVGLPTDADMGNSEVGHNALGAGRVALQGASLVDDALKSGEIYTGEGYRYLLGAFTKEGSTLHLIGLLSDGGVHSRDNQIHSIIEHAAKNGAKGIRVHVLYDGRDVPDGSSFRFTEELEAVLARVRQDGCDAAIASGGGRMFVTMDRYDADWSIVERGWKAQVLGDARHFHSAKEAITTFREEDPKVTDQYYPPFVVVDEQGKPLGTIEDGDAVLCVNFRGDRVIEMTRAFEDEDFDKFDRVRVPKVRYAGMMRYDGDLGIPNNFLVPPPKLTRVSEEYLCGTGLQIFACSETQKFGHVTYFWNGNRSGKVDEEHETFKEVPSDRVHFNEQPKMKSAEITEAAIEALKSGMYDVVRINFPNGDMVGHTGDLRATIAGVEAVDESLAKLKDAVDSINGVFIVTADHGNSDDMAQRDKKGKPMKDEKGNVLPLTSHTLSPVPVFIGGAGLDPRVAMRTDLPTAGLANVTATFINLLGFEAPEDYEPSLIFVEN

Compound	activity change, negative = inhibition
Cc1nc2ccccn2c(=O)c1CCN1CCC(C(=O)c2ccc(F)cc2)CC1	-4.13%
CNC1(C)C2CCC(C2)C1(C)C (configuration not stated)	-1.6%
Cc1scc2c1N(C(=O)CN1CCN(C)CC1)c1ccccc1NC2=O	3.59%
CC[N+](C)(C)c1cccc(O)c1	-1.03%
c1ccc2c(c1)CCCC2C1=NCCN1 (configuration not stated)	0.918%
C[C@]12CCC(=O)C=C1CC[C@@H]1[C@@H]2CC[C@@]2(C)[C@H]1CC[C@]2(O)C(=O)CO	2.87%
Brc1c(NC2=NCCN2)ccc2nccnc12	2.45%
COCCc1ccc(OCC(O)CNC(C)C)cc1 (configuration not stated)	-2.91%
O=C1CC2(CCCC2)CC(=O)N1CCCCN1CCN(c2ncccn2)CC1	-7.24%
NS(=O)(=O)c1cc2c(cc1Cl)NC(C1CC3C=CC1C3)NS2(=O)=O (configuration not stated)	-3.03%
CCCCNc1c(C(=O)OCC)c(C)nc2c1cnn2CC	-2.58%
CCN1CCC[C@H]1CNC(=O)c1c(O)c(Cl)cc(Cl)c1OC	0.901%
CC(C)[N+](C)(CCOC(=O)C1c2ccccc2Oc2ccccc21)C(C)C	-5.47%
CN1C(=O)CC[C@H]1c1cccnc1	-0.241%
CC(C)COCC(CN(Cc1ccccc1)c1ccccc1)N1CCCC1 (configuration not stated)	11.7%
COc1ccc([C@@H]2Sc3ccccc3N(CCN(C)C)C(=O)[C@@H]2OC(C)=O)cc1	-2.08%
CN(C)C(=O)Oc1cccc([N+](C)(C)C)c1	-6.89%
NCCCNCCSP(=O)(O)O	-2.24%

Compound	activity change, negative = inhibition
CCn1nc(C(=O)O)c(=O)c2cc3c(cc21)OCO3	6.01%
O=C(O)CN(CCOCCOCCN(CC(=O)O)CC(=O)O)CC(=O)O	-1.83%
NC(N)=NC(=O)Cc1c(Cl)cccc1Cl	-2.81%
C#CCN(C)CCCOc1ccc(Cl)cc1Cl	-0.368%
N[C@@H](COP(=O)(O)O)C(=O)O	-2.98%
OCCN1CCN(CC/C=C2/c3ccccc3Sc3ccc(C(F)(F)F)cc32)CC1	-5.69%
CN(C)C(=O)Oc1ccc[n+](C)c1	18.3%
CSc1ccc(C(=O)c2[nH]c(=O)[nH]c2C)cc1	-15.3%
CCn1cc(C(=O)O)c(=O)c2cc3c(cc21)OCO3	7.04%
NC/C=C/C(=O)O	-2.8%
CCCN(CCC)C(=O)C(CCC(=O)O)NC(=O)c1ccccc1 (configuration not stated)	5.42%
O=C(O)CP(=O)(O)O	-0.819%
CCOC(=O)c1cnc2c(cnn2CC)c1NN=C(C)C	1.12%
CCc1c(C)[nH]c2c1C(=O)C(CN1CCOCC1)CC2 (configuration not stated)	2.42%
NC(Cc1ccc(Cl)cc1)C(=O)O (configuration not stated)	0.012%
CN(C)CCOC(=O)COc1ccc(Cl)cc1	-11.4%
C[N+](C)(C)CCOC(N)=O	3.27%
CN(C(=O)CCCOc1ccc2[nH]c(=O)ccc2c1)C1CCCCC1	-2.78%

biological target: Ubiquitin carboxyl-terminal hydrolase 1 (Homo sapiens) (UniProt O94782); test: Inhibitors of USP1/UAF1: Pilot qHTS (AID 504865); conditions: purified USP1/UAF1, Ub-rhodamine cleavage fluorescence; series mostly up to 114 µM; activity change, negative = inhibition: at the top concentration; note: nearly all actives have a fitted effect of over 35% in size; note: potency is the fitted concentration of half-maximal effect;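 for activity change, negative = inhibition: rhodamine fluorescence freed from ubiquitin-rhodamine substrate followed over time; top concentration of the series differs between compounds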
How it was run: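 1nM USP1/UAF1 + cpd, 15 min RT; start w/ Ub-Rho 150nM final; kinetic FL 480/540 nm, 6 reads q60 s. Buffer 50mM HEPES pH 7.8, 0.5mM EDTA, 1mM TCEP, 0.01% Tween-20, 0.1 mg/ml BSA.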

Chain of Ubiquitin carboxyl-terminal hydrolase 1 (Homo sapiens) (O94782 whole entry, looked up): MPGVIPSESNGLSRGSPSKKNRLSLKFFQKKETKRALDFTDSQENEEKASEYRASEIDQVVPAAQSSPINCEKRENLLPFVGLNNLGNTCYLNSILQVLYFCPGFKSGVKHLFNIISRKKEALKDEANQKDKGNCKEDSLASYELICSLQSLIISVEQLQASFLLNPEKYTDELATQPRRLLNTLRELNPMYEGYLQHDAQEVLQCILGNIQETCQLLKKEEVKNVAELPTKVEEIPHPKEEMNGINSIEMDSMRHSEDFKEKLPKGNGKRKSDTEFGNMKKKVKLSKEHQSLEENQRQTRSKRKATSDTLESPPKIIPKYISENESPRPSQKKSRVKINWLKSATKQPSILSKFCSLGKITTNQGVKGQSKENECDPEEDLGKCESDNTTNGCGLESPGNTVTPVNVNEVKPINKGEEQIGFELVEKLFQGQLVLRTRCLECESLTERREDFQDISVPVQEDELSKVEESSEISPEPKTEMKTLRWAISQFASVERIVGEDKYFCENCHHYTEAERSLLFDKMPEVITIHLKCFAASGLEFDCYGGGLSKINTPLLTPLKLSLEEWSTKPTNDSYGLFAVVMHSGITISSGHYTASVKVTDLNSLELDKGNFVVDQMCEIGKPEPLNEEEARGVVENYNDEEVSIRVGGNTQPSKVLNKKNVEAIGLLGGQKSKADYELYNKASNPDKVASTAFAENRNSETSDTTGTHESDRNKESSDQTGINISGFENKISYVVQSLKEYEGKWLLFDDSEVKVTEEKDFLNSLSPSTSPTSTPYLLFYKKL

Compound	Potency	activity change, negative = inhibition
Cc1nc2ccccn2c(=O)c1CCN1CCC(C(=O)c2ccc(F)cc2)CC1	inactive	–
CNC1(C)C2CCC(C2)C1(C)C (configuration not stated)	inactive	–
Cc1scc2c1N(C(=O)CN1CCN(C)CC1)c1ccccc1NC2=O	inactive	–
CC[N+](C)(C)c1cccc(O)c1	inactive	–
c1ccc2c(c1)CCCC2C1=NCCN1 (configuration not stated)	inactive	–
C[C@]12CCC(=O)C=C1CC[C@@H]1[C@@H]2CC[C@@]2(C)[C@H]1CC[C@]2(O)C(=O)CO	inactive	–
Brc1c(NC2=NCCN2)ccc2nccnc12	inactive	–
COCCc1ccc(OCC(O)CNC(C)C)cc1 (configuration not stated)	–	5.58%
O=C1CC2(CCCC2)CC(=O)N1CCCCN1CCN(c2ncccn2)CC1	inactive	–
NS(=O)(=O)c1cc2c(cc1Cl)NC(C1CC3C=CC1C3)NS2(=O)=O (configuration not stated)	inactive	–
CCCCNc1c(C(=O)OCC)c(C)nc2c1cnn2CC	–	-2.29% [at 54.9 µM]
CCN1CCC[C@H]1CNC(=O)c1c(O)c(Cl)cc(Cl)c1OC	inactive	–
CC(C)[N+](C)(CCOC(=O)C1c2ccccc2Oc2ccccc21)C(C)C	inactive	–
CN1C(=O)CC[C@H]1c1cccnc1	–	-5.91%
CC(C)COCC(CN(Cc1ccccc1)c1ccccc1)N1CCCC1 (configuration not stated)	inactive	–
COc1ccc([C@@H]2Sc3ccccc3N(CCN(C)C)C(=O)[C@@H]2OC(C)=O)cc1	inactive	–
CN(C)C(=O)Oc1cccc([N+](C)(C)C)c1	inactive	–
NCCCNCCSP(=O)(O)O	inactive	–

Compound	Potency	activity change, negative = inhibition
CCn1nc(C(=O)O)c(=O)c2cc3c(cc21)OCO3	inactive	–
O=C(O)CN(CCOCCOCCN(CC(=O)O)CC(=O)O)CC(=O)O	inactive	–
NC(N)=NC(=O)Cc1c(Cl)cccc1Cl	inactive	–
C#CCN(C)CCCOc1ccc(Cl)cc1Cl	inactive	–
N[C@@H](COP(=O)(O)O)C(=O)O	inactive	–
OCCN1CCN(CC/C=C2/c3ccccc3Sc3ccc(C(F)(F)F)cc32)CC1	56.2 µM (active)	–
CN(C)C(=O)Oc1ccc[n+](C)c1	inactive	–
CSc1ccc(C(=O)c2[nH]c(=O)[nH]c2C)cc1	inactive	–
CCn1cc(C(=O)O)c(=O)c2cc3c(cc21)OCO3	inactive	–
NC/C=C/C(=O)O	inactive	–
CCCN(CCC)C(=O)C(CCC(=O)O)NC(=O)c1ccccc1 (configuration not stated)	–	-7.42%
O=C(O)CP(=O)(O)O	inactive	–
CCOC(=O)c1cnc2c(cnn2CC)c1NN=C(C)C	–	-1.57%
CCc1c(C)[nH]c2c1C(=O)C(CN1CCOCC1)CC2 (configuration not stated)	–	-2.17%
NC(Cc1ccc(Cl)cc1)C(=O)O (configuration not stated)	inactive	–
CN(C)CCOC(=O)COc1ccc(Cl)cc1	inactive	–
C[N+](C)(C)CCOC(N)=O	inactive	–
CN(C(=O)CCCOc1ccc2[nH]c(=O)ccc2c1)C1CCCCC1	inactive	–
